Reference: PubChem BioAssay (NCI)
The panel holds about 79,000 compounds, 15% with a hit somewhere; the sample as a whole holds those more often. Values without a mark were called inactive. Cut-off read from the data, not from the text of the source: active = growth inhibition above about 70%; inactive = the rest.

Test: NCI Yeast Anticancer Drug Screen. Data for the bub3 strain (AID 167)
Settings: S. cerevisiae bub3 mutant strain, at 1.2 µM, hits give high values
Procedure, shortened: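 Compounds were applied to a genetically altered yeast strain carrying a cell-cycle control defect. Growth inhibition was scored against vehicle-treated controls.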

| SMILES | growth inhibition [%] |
| --- | --- |
| CN(C)c1ccc(C2CC(C)(O)Oc3cc4c(cc32)OCO4)cc1 (stereo not drawn) | -5 |
| O=P(NC1CCCCC1)(OCc1ccccc1)OCc1ccccc1 | 0 |
| COc1oc(C(=O)NC2CCCCC2)c(-c2ccc(Cl)cc2)c1S(=O)(=O)c1ccccc1 | -18 |
| C[Si](C)(C)/C=C/CCNC(C#N)c1ccccc1 (stereo not drawn) | -8 |
| CCOc1ccc(NC(=O)C2=C(C)NC(C)=C(C(=O)Nc3ccc(OCC)cc3)C2c2cccc([N+](=O)[O-])c2)cc1 | -3 |
| CN(C)CCOC1(Cc2ccc(F)cc2)CCC(C(C)(C)C)CC1 (stereo not drawn) | -4 |
| CC1(C)CC(=O)C(/C=N/c2nc(-c3ccccc3)cs2)=C(O)C1 | -2 |
| CC(=O)Nc1ccc2c(c1)Cc1cc(N=C3C=CC(=O)O3)ccc1-2 | -1 |
| O=C1C=C(Cl)C(=O)C(c2ccc(Cl)cc2)=C1 | 5 |
| CNCCCNc1c2ccccc2nc2cccc([N+](=O)[O-])c12 | -12 |
| CCCCCCCCCCCC(O)S(=O)(=O)O (stereo not drawn) | 1 |
| CC(C)OC(=O)c1ccc(CCc2cc(O)c(Br)cc2O)cc1 | 22 |
| CCc1cc(O)c(Cl)c(C)c1Cl | -11 |
| C(=Nc1ccc(-c2cc(-c3ccccc3)nc3ccc4ccccc4c23)cc1)c1ccccc1 | -9 |
| CSc1nc(C)c(CCOC(C)=O)c(N=P(c2ccccc2)(c2ccccc2)c2ccccc2)n1 | 4 |
| CS(=O)(=O)SCc1ccc([N+](=O)[O-])cc1 | 6 |
| COC1=C(OC)C(=O)C(Sc2ccc3ccccc3c2)=CC1=O | -11 |
| COc1nc2c(c(=O)n1C)N=C(c1ccccc1)[C@H](C(CC(=O)c1ccccc1)c1ccccc1)C(c1ccccc1)N2 (stereo partly drawn) | -11 |
| Cc1cc(-c2cc(C)c(O)c(C(C)(C)C)c2)cc(C(C)(C)C)c1O | -6 |
| Nc1cc(N)c(N=Nc2cccc3c(S(=O)(=O)O)cccc23)cc1N=Nc1cc([N+](=O)[O-])ccc1O | -6 |

| SMILES | growth inhibition [%] |
| --- | --- |
| Nc1ccc(F)cc1S | -33 |
| Brc1ccccc1-c1ncc(-c2ccccc2)o1 | 15 |
| COc1cc(C2SCC(=O)N2c2ccc(-c3ccc(-n4c(-c5ccccc5)nc5ccccc5c4=O)cc3)cc2)ccc1O (stereo not drawn) | 1 |
| Nc1ncnc2c1ncn2C1OC(CO)CC1O (stereo not drawn) | -6 |
| COc1cc(CSc2ccc(O)cc2)cc(O)c1O | 6 |
| CCOC(=O)C1N=[N+](c2ccccc2)C(=O)/C1=C\n1c(=S)[nH]c2ccc([N+](=O)[O-])cc21 (stereo not drawn) | -7 |
| CNC(=O)OCc1c(COC(=O)NC)c2n(c1C)-c1ccc(OC)cc1CCC2 | -16 |
| O=C(NNc1ccccc1)c1ccc(Cl)c(Cl)c1 | -5 |
| Cc1ccc(CC2(OCCN(C)C)CCC(C(C)(C)C)CC2)cc1 (stereo not drawn) | -23 |
| C[C@]12CC[C@H](O)CC1=CC[C@@H]1C2CC[C@]2(C)C(=O)NC(=O)CC12 (stereo partly drawn) | -23 |
| CCCC/C=C/C(C)(C(=O)OCC)C(=O)OCC | -6 |
| CCc1c(Cl)c(C)cc(O)c1Cl | -8 |
| O=C(/C=C(/c1ccccc1)N1CCCCC1)c1ccccc1 | 2 |
| CCCC(=O)Oc1ccc(/C=N/NC(N)=S)nc1 | -5 |
| CCc1nc2ccc(NCCN(C)C)c3c(=O)c4ccccc4n1c23 | 9 |
| Cc1sc2ccc3ccccc3c2[n+]1C | -2 |
| COc1c(O)c(C=O)c(Br)c(C=O)c1O | -4 |
| Cc1ccc(Cl)cc1NC(=O)OCCN(C)C(=O)Nc1cc(Cl)ccc1C | -39 |
| Cc1nc2ccccc2nc1NNc1ccccc1 | 6 |

Same assay, conditions: S. cerevisiae bub3 mutant strain, at 3.7 µM, hits give high values

| SMILES | growth inhibition [%] |
| --- | --- |
| CN(C)c1ccc(C2CC(C)(O)Oc3cc4c(cc32)OCO4)cc1 (stereo not drawn) | -3 |
| O=P(NC1CCCCC1)(OCc1ccccc1)OCc1ccccc1 | 4 |
| COc1oc(C(=O)NC2CCCCC2)c(-c2ccc(Cl)cc2)c1S(=O)(=O)c1ccccc1 | -25 |
| C[Si](C)(C)/C=C/CCNC(C#N)c1ccccc1 (stereo not drawn) | 7 |
| CCOc1ccc(NC(=O)C2=C(C)NC(C)=C(C(=O)Nc3ccc(OCC)cc3)C2c2cccc([N+](=O)[O-])c2)cc1 | -2 |
| CN(C)CCOC1(Cc2ccc(F)cc2)CCC(C(C)(C)C)CC1 (stereo not drawn) | -4 |
| CC1(C)CC(=O)C(/C=N/c2nc(-c3ccccc3)cs2)=C(O)C1 | -3 |
| CC(=O)Nc1ccc2c(c1)Cc1cc(N=C3C=CC(=O)O3)ccc1-2 | 7 |
| O=C1C=C(Cl)C(=O)C(c2ccc(Cl)cc2)=C1 | 20 |
| CNCCCNc1c2ccccc2nc2cccc([N+](=O)[O-])c12 | 38 |
| CCCCCCCCCCCC(O)S(=O)(=O)O (stereo not drawn) | -1 |
| CC(C)OC(=O)c1ccc(CCc2cc(O)c(Br)cc2O)cc1 | 22 |
| CCc1cc(O)c(Cl)c(C)c1Cl | 11 |
| C(=Nc1ccc(-c2cc(-c3ccccc3)nc3ccc4ccccc4c23)cc1)c1ccccc1 | -13 |
| CSc1nc(C)c(CCOC(C)=O)c(N=P(c2ccccc2)(c2ccccc2)c2ccccc2)n1 | 6 |
| CS(=O)(=O)SCc1ccc([N+](=O)[O-])cc1 | 40 |
| COC1=C(OC)C(=O)C(Sc2ccc3ccccc3c2)=CC1=O | 0 |
| COc1nc2c(c(=O)n1C)N=C(c1ccccc1)[C@H](C(CC(=O)c1ccccc1)c1ccccc1)C(c1ccccc1)N2 (stereo partly drawn) | -34 |
| Cc1cc(-c2cc(C)c(O)c(C(C)(C)C)c2)cc(C(C)(C)C)c1O | 5 |
| Nc1cc(N)c(N=Nc2cccc3c(S(=O)(=O)O)cccc23)cc1N=Nc1cc([N+](=O)[O-])ccc1O | 6 |

| SMILES | growth inhibition [%] |
| --- | --- |
| Nc1ccc(F)cc1S | -15 |
| Brc1ccccc1-c1ncc(-c2ccccc2)o1 | 6 |
| COc1cc(C2SCC(=O)N2c2ccc(-c3ccc(-n4c(-c5ccccc5)nc5ccccc5c4=O)cc3)cc2)ccc1O (stereo not drawn) | 9 |
| Nc1ncnc2c1ncn2C1OC(CO)CC1O (stereo not drawn) | -2 |
| COc1cc(CSc2ccc(O)cc2)cc(O)c1O | 10 |
| CCOC(=O)C1N=[N+](c2ccccc2)C(=O)/C1=C\n1c(=S)[nH]c2ccc([N+](=O)[O-])cc21 (stereo not drawn) | 1 |
| CNC(=O)OCc1c(COC(=O)NC)c2n(c1C)-c1ccc(OC)cc1CCC2 | -26 |
| O=C(NNc1ccccc1)c1ccc(Cl)c(Cl)c1 | -2 |
| Cc1ccc(CC2(OCCN(C)C)CCC(C(C)(C)C)CC2)cc1 (stereo not drawn) | -24 |
| C[C@]12CC[C@H](O)CC1=CC[C@@H]1C2CC[C@]2(C)C(=O)NC(=O)CC12 (stereo partly drawn) | -15 |
| CCCC/C=C/C(C)(C(=O)OCC)C(=O)OCC | -5 |
| CCc1c(Cl)c(C)cc(O)c1Cl | -19 |
| O=C(/C=C(/c1ccccc1)N1CCCCC1)c1ccccc1 | 3 |
| CCCC(=O)Oc1ccc(/C=N/NC(N)=S)nc1 | -6 |
| CCc1nc2ccc(NCCN(C)C)c3c(=O)c4ccccc4n1c23 | 11 |
| Cc1sc2ccc3ccccc3c2[n+]1C | -15 |
| COc1c(O)c(C=O)c(Br)c(C=O)c1O | -1 |
| Cc1ccc(Cl)cc1NC(=O)OCCN(C)C(=O)Nc1cc(Cl)ccc1C | -39 |
| Cc1nc2ccccc2nc1NNc1ccccc1 | 9 |
